# PubChem BioAssay (NCATS)
# Records with an inconclusive call do not appear. Entries that show only a call come without a potency. Activity calls are given as the source filed them. Unless noted, calls follow the shape of the dose curve; as a rule, active = well fitted curve in the direction sought with a large enough effect; inconclusive = small, poorly fitted or top-dose-only effect, or another doubt; inactive = no such curve, though single readings can be large; an effect the other way counts as inactive or inconclusive.
# Tests used:
# [1] = qHTS for Inhibitors of Plasmodium falciparum (CP250) proliferation (AID 504320); also: potency is read from the fitted curve at half-maximal effect
# Method in brief: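 Erythrocytes infected with P. falciparum line (0.3% parasitemia, 2.5% hematocrit final) incubated with compounds 72 h at 37 °C, 5% CO2; SYBR Green lysis buffer added, fluorescence read next day. Normalized to 0.29 uM artemisinin and DMSO.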
# [2] = molecular target: Atrial natriuretic peptide receptor 1 (Homo sapiens) (UniProt P16066); experiment: Natriuretic polypeptide receptor (hNpr1) antagonism - Pilot CMLD screen (AID 1347052; calls by dose curve;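 also: HEK293 cells with hNpr1 stimulated by hNppA peptide at 0.1 nM; cGMP level read as GloSensor luciferase luminescence after agonist stimulation; series mostly up to about 9.2 µM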)
# Chain of Atrial natriuretic peptide receptor 1 (Homo sapiens) (P16066 whole entry, looked up): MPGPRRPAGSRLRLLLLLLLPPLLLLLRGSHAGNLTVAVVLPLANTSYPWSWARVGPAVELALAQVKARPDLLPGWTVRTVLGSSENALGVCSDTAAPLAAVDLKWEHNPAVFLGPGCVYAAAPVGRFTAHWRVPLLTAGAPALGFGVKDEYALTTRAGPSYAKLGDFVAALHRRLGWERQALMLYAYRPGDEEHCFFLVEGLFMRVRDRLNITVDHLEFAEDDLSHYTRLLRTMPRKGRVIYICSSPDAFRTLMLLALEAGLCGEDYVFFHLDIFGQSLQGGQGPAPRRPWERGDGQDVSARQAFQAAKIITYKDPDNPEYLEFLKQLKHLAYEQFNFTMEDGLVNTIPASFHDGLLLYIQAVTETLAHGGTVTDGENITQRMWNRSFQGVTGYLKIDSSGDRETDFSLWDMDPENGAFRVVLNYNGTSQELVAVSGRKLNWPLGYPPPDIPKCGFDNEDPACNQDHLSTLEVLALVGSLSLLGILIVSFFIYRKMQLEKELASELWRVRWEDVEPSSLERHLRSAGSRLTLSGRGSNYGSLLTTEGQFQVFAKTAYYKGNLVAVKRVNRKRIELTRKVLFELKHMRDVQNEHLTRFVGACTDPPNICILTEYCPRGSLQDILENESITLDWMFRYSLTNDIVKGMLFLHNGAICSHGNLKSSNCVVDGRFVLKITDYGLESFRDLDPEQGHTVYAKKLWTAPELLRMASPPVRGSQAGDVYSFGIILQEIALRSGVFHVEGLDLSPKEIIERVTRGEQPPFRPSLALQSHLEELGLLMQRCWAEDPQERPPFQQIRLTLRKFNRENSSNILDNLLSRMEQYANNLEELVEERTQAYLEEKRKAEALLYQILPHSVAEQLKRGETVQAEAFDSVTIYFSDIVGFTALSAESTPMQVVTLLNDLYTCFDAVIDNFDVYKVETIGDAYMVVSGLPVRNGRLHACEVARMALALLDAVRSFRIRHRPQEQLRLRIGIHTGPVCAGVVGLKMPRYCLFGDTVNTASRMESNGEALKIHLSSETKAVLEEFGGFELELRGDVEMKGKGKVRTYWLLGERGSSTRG
# [3] = molecular target: N-terminal Xaa-Pro-Lys N-methyltransferase 1 (Homo sapiens) (UniProt Q9BV86); experiment: qHTS Assay for Inhibitors of N-terminal methyltransferase 1 (NTMT1): LOPAC validation of the NTMT1 SAHH-coupled ThioGlo3 Assay (AID 1347143);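 also: SAH from peptide methylation measured as thiol fluorescence via SAHH coupling and ThioGlo3; potency is read from the fitted curve at half-maximal effect; nearly all actives have a fitted effect of over 70% in size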
# Chain of N-terminal Xaa-Pro-Lys N-methyltransferase 1 (Homo sapiens) (Q9BV86 whole entry, looked up): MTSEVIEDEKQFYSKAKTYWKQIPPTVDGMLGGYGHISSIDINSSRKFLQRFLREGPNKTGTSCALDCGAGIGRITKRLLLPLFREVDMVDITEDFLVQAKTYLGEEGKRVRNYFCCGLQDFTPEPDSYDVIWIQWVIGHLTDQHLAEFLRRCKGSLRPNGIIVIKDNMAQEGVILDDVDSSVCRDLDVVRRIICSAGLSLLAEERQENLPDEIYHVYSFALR
# Method in brief: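 Recombinant human NTMT1 (125nM) was pre-incubated 1 min at room temperature with compounds over a concentration range, then a mix of 100uM SAM, 10uM SAHH and 15uM ThioGlo3 (concentrations in added reagent) was added. ThioGlo3 fluorescence (ex 340/em 450nm) after 30 min was normalized to the initial reading.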
# Furin (Homo sapiens) = Furin (Homo sapiens) (UniProt P09958); experiment: Furin counterscreen qHTS for Zika virus inhibitors (AID 1347149); also: potency is read from the fitted curve at half-maximal effect; nearly all actives have a fitted effect of over 70% in size
# Chain of Furin (Homo sapiens) (P09958 whole entry, looked up): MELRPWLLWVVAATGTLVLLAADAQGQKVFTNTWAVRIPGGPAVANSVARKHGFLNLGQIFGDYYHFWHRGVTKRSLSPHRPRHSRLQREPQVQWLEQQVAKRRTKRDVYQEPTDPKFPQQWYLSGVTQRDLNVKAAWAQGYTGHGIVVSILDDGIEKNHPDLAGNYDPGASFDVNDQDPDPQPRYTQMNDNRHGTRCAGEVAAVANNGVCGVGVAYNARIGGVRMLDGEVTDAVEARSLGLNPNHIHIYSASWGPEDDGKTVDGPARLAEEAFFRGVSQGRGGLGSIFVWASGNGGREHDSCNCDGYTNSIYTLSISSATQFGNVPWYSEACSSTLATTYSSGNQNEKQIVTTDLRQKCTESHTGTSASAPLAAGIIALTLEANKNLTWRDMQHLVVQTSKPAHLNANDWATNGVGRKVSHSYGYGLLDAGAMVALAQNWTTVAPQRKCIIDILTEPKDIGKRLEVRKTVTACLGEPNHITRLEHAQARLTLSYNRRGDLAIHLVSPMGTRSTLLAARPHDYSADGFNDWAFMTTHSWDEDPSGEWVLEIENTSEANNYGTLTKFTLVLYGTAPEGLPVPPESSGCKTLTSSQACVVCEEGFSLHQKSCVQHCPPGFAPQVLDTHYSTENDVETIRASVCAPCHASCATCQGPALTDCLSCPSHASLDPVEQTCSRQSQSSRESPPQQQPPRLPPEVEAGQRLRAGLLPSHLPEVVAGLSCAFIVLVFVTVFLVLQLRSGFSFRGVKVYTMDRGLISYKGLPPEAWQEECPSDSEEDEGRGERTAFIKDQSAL
# Method in brief: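 Fluorogenic cleavage of BOC-RVRR-AMC (2 microM final, Km ~15 µM) was monitored (ex 340, em 450 nm) at 37C after 15 min RT preincubation of 5 nM furin with compounds in HEPES pH 7.0 buffer with CaCl2 and Triton X-100. Percent inhibition was fitted to a 4-parameter Hill curve.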
smiles,measurement,setting,value
O=C1c2ccccc2C(=O)N1CCCC[C@]12Cc3ccccc3[C@H](O1)c1c(c3ccccc3oc1=O)O2,Potency,[1],1690 nM (active)
same,Potency,[2],inactive
CC(CCN1CCc2nc(-c3ccccc3)c(-c3ccccc3)cc2C1)=NO[C@H](C)CN1CCCCc2nc(C)c(C)cc21,Potency,[1],inactive
same,Potency,[2],inactive
C[C@H]1C[C@@H](C)O[C@@]2(C1)C(=O)N(Cc1ccc(F)cc1)c1ccccc12,Potency,[1],inactive
same,Potency,[2],inactive
CC(C)(C)c1ccc(O[C@@H]2[C@H](O)CO[C@@H]2C=CC#Cc2ccccc2)cc1,Potency,[1],inactive
same,Potency,[2],inactive
N.N.N.N.N.N.N.N.N.N.N.N.N.N.O.O.[Cl-].[Cl-].[Cl-].[Cl-].[Cl-].[Cl-].[Ru+4].[Ru+5].[Ru+5],Potency,[3],44700 nM (active)
COc1cc2c(c(OC)c1OC)[C@@]1(c3ccccc3)CCCC[C@H]1[C@@H]2NC(=O)C(F)(F)F,Potency,[1],inactive
same,Potency,[2],inactive
NC(=O)[C@@H](CCCN=C(N)N)NC(=O)[C@@H](CCCN=C(N)N)NC(=O)[C@@H](CCCN=C(N)N)NC(=O)[C@@H](CCCN=C(N)N)NC(=O)[C@@H](CCCN=C(N)N)NC(=O)[C@H](N)CCCN=C(N)N,Potency,Furin (Homo sapiens),2510 nM (active)
